ChEMBL document CHEMBL4513135, “CO-ADD screening of IQOG CSIS (Spain) compounds”
Measured potencies and affinities stand elsewhere.

Key:
Staphylococcus aureus = details: Concentration 32 ug.mL-1; ASSAY_TEST Inhibition of Bacterial Growth; detection method Absorption (OD600); MEDIA CAMHB; plate type 384well; NBS; CORNING #3640; time 18 hr
Escherichia coli = details: Concentration 32 ug.mL-1; ASSAY_TEST Inhibition of Bacterial Growth; detection method Absorption (OD600); MEDIA CAMHB; plate type 384well; NBS; CORNING #3640; time 18 hr

| SMILES | Inhibition (Staphylococcus aureus) | Inhibition (Escherichia coli) |
| --- | --- | --- |
| CCOC(=O)c1cc2ccccc2[nH]1 | 8.39% | 13.65% |
| C#CCN(C)Cc1cc2cc(OCCCC3CCN(C(=O)OC(C)(C)C)CC3)ccc2n1C | 10.44% | 14.28% |
| O=c1oc2cc(O)ccc2cc1-c1ccccc1 | 10.2% | 2.31% |
| N#Cc1cc(C#N)c(NCCCC2CCN(Cc3ccccc3)CC2)nc1N | 49.11% | -3.28% |
| N#Cc1c(Cl)nc(NC2CCN(Cc3ccccc3)CC2)c(C#N)c1-c1ccccc1 | -0.92% | -18.84% |
| Cc1cc(Br)cc(C)c1NC=C(C#N)C#N | 7.73% | 12.6% |
| C#CCN(C)Cc1cc2cc(OCc3ccc(OC)c4ncccc34)ccc2n1C | 3.95% | -18.67% |
| CN(C)c1ccc(C(=NNC(=O)c2cc3ccccc3[nH]2)c2ccc(N(C)C)cc2)cc1 | -9.28% | -3.28% |
| Cc1ccc2[nH]c(=O)c(C=O)cc2c1 | 3.11% | -7.4% |
| COc1ccc(-c2cc(-c3cc4c(OC)ccc(OC)c4nc3Cl)cc(=O)[nH]2)cc1 | 22.4% | -10.79% |
| CCOC(=O)C1=C(C)OC(N)=C(C#N)C1c1ccc(OC)c(OC)c1 (stereo not drawn) | 21.72% | -10.4% |
| O=C(NN=Cc1c[nH]c2ccccc12)c1cccc2ccccc12 | 15.12% | 10.09% |
| C#CCNc1nc(NCCC2CCN(Cc3ccccc3)CC2)c(C#N)cc1C#N | -4.51% | -8.4% |
| CC(=O)/C=C/C1CCN(Cc2ccccc2)CC1 | 28.47% | -12.86% |
| Cc1nn(-c2ccccc2)c2ncnc(Nc3ccccc3)c12 | 6.52% | 10.84% |
| COc1ccc(-c2cc(-c3cc4ccccc4nc3Cl)cc(=O)[nH]2)cc1 | 22.93% | -12.6% |
| CC/C(C)=N/NC(=O)Cc1c[nH]c2ccccc12 | -7.02% | -3.01% |

| SMILES | Inhibition (Staphylococcus aureus) | Inhibition (Escherichia coli) |
| --- | --- | --- |
| N#Cc1c(N)nc(N2CCC(Cc3ccccc3)CC2)c(C#N)c1-c1ccccc1 | 8.01% | -15.68% |
| Cl.Nc1c2c(nc3c1C(c1ccccc1)c1ccc4ccccc4c1O3)CCCC2 (stereo not drawn) | 23.84% | 6.79% |
| COC(=O)C(C#N)=Cc1ccccc1 | 23.27% | 9.25% |
| C=C1CN(C)c2c(C#N)c(-c3ccccc3)c(C#N)c(=N)n21 | 11.22% | -20.05% |
| O=C(N[C@H]1CC[C@@H](Br)[C@@H](Br)C1)C(F)(F)F | 24.31% | -25.88% |
| O=C1OC(c2ccccc2)=NC12CC2c1ccc([N+](=O)[O-])cc1 (stereo not drawn) | 9.12% | 5.57% |
| COc1ccc2cc(C3C(C(C)=O)=C(C)Oc4nc5c(c(N)c43)CCC5)c(Cl)nc2c1 (stereo not drawn) | 7.35% | 4.4% |
| C/C=C(/C#N)C(=O)OC | -6.91% | -6.93% |
| CC1=C(CO)C(c2ccc(C#N)cc2)C(C#N)=C(N)O1 (stereo not drawn) | 9.52% | 17.18% |
| CNC(=O)c1cc2cc(OCc3ccccc3)ccc2n1C | 23.23% | -13.67% |
| C#CCN(C)c1nc(N(C)CC#C)c(C#N)cc1C#N | 20.85% | -13.82% |
| C=C1CN(C)c2ncc(C#N)c(=N)n21 | 2.81% | -21.82% |
| Cl.N#Cc1c(N)nc(NCCO)c(C#N)c1-c1ccccc1 | 32.81% | -7.39% |
| Cc1cnc2ccc(Cl)cn12 | 9.7% | 8.76% |
| N#CC1=C(N)NC(=O)CC1c1ccccc1 (stereo not drawn) | 34.44% | 4.14% |
| N#Cc1cc(C#N)c(NCCO)nc1N | 40.77% | -7.55% |
| O=C(Cc1c[nH]c2ccccc12)NNCc1ccccc1 | -6.19% | -10.21% |
